Measured values from PubChem BioAssay (Tox21).
Inconclusive results are not listed. Where a call stands in place of a potency, no number is given. Values without a mark were called inactive. Active and inactive are the calls of the source. Unless noted, calls follow the shape of the dose curve; as a rule, active = well fitted curve in the direction sought with a large enough effect in the repeat runs; inconclusive = weak or mixed curves; inactive = no such curve, though single readings can be large; an effect the other way counts as inactive or inconclusive.

Assays:
[1] = qHTS assay to identify small molecule agonists of the peroxisome proliferator-activated receptor delta (PPARd) signaling pathway - cell viability counter screen (AID 743211); also: nearly all actives have a fitted effect of over 55% in size
Summary of the method: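 In the same wells used for beta-lactamase reporter measurement, cytotoxicity is scored by CellTiter-Glo. HEK293H PPARd-bla cells receive compound for 17 h at 37C following a 5 h settling period.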

[2] = target: Peroxisome proliferator-activated receptor delta (Homo sapiens) (UniProt Q03181); test: qHTS assay to identify small molecule agonists of the peroxisome proliferator-activated receptor delta (PPARd) signaling pathway (AID 743212; calls by dose curve)
Summary of the method: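 Tox21 library screened in GeneBLAzer PPARd UAS-bla HEK293H cells. After compound treatment at 37 C, a FRET-based beta-lactamase substrate was applied for 2 h and fluorescence recorded.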

[3] = qHTS assay to identify small molecule antagonists of the peroxisome proliferator-activated receptor delta (PPARd) signaling pathway - cell viability counter screen (AID 743213); also: nearly all actives have a fitted effect of over 50% in size
Summary of the method: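 HEK293H PPARd UAS-bla cells, 5 h pre-incubation, compound + L165041 300 nM final, 17 h 37 C; B/G FRET substrate 2 h RT; then CellTiter-Glo 30 min RT, luminescence.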

[4] = qHTS assay to identify small molecule agonists of the farnesoid-X-receptor (FXR) signaling pathway - cell viability counter screen (AID 743218); also: nearly all actives have a fitted effect of over 45% in size
Summary of the method: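 Luminescence from CellTiter-Glo, read after 30 min at RT, reports viability of GeneBLAzer FXR-UAS-bla HEK 293T cells treated 16 h with compounds in the wells used for the beta-lactamase reporter.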

[5] = qHTS assay to identify small molecule antagonists of the farnesoid-X-receptor (FXR) signaling pathway - cell viability counter screen (AID 743221; active = well fitted cell-killing curve with a large enough effect in the repeat runs, not every such curve was filed as active; also: nearly all actives have a fitted effect of over 50% in size)
Summary of the method: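 Here viability was scored by luminescence after CellTiter-Glo addition to wells already read for beta-lactamase. Prior treatment: compound plus CDCA (50 uM final), 16 h, 37 C, HEK 293T FXR-bla cells.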

[6] = target: Vitamin D3 receptor (Homo sapiens) (UniProt P11473); test: qHTS assay to identify small molecule agonists of the vitamin D receptor (VDR) signaling pathway (AID 743222; calls by dose curve)
Summary of the method: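 Beta-lactamase reporter readout (LiveBLAzer B/G FRET, 2 h RT) in VDR-bla cells after 16 h compound treatment at 37C, 5% CO2; cells pre-incubated 4 h before pin transfer of DMSO solutions.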

[7] = qHTS assay to identify small molecule agonists of the vitamin D receptor (VDR) signaling pathway - cell viability counter screen (AID 743224); also: series mostly up to about 63 µM; nearly all actives have a fitted effect of over 50% in size
Summary of the method: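 Cytotoxicity counter screen: VDR-bla cells, 16 h compound exposure at 37C, 5% CO2; CellTiter-Glo luminescence, 30 min RT, same wells as bla read.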

[8] = qHTS assay to identify small molecule antagonists of the vitamin D receptor (VDR) signaling pathway - cell viability counter screen (AID 743225); also: nearly all actives have a fitted effect of over 50% in size
Summary of the method: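 Compounds were pinned onto VDR-bla HEK 293T cells together with 1-alpha,25-dihydroxyvitamin D3 at 3 nM final. After 16 h at 37C and 5% CO2 plus the reporter readout, cell viability was measured by CellTiter-Glo luminescence (30 min, room temperature).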

[9] = qHTS assay to identify small molecule agonists of the NFkB signaling pathway (AID 1159509; active = well fitted curve in the direction sought with a large enough effect in the signal ratio in the repeat runs, not every such curve was filed as active; the % refers to the signal ratio; also: series mostly up to about 61 µM)
Summary of the method: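 Pathway activation was measured in ME-180 cells stably expressing beta-lactamase under NF-kB response element control. Substrate cleavage was read as the 460/530 nm emission shift after 5 hr compound incubation.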

[10] = qHTS assay to identify small molecule agonists of the NFkB signaling pathway - cell viability counter screen (AID 1159515; calls by dose curve; also: series mostly up to about 61 µM; nearly all actives have a fitted effect of over 55% in size)
Summary of the method: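 ME-180 NFkB-bla cells, 2,000/well; overnight attach; compound 5 hr, 37 C/5% CO2; LiveBLAzer substrate 1.5 hr RT; then CellTiter-Glo in same wells, 30 min RT, luminescence read.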

[11] = qHTS assay to identify small molecule agonists of the endoplasmic reticulum stress response signaling pathway (AID 1159516; active = well fitted activation curve with a large enough effect in the signal ratio in the repeat runs, not every such curve was filed as active; the % refers to the signal ratio)
Summary of the method: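 HeLa ESRE-bla reporter line; cpd 5 h, 37 C/5% CO2; LiveBLAzer B/G FRET substrate 2 h RT; ex 405, em 460/530 nm.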

[12] = qHTS assay to identify small molecule agonists of the endoplasmic reticulum stress response signaling pathway - cell viability counter screen (AID 1159517; calls by dose curve)
Summary of the method: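 In parallel with the ESRE reporter read, cytotoxicity was scored by CellTiter-Glo luminescence (30 min, room temperature) on HeLa ESRE-bla cells dosed for 5 hr.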

[13] = qHTS assay to identify small molecule antagonists of the retinoid-related orphan receptor gamma (ROR-gamma) signaling pathway - cell viability counter screen (AID 1159520); also: nearly all actives have a fitted effect of over 50% in size
Summary of the method: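 Tet-on ROR gamma CHO cells were given compounds for 2 hr, then doxycycline hyclate at 1 uM final, and incubated 16 hr at 37 C. Viability was measured as ATP content by CellTiter-Glo luminescence.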

[14] = target: Nuclear receptor ROR-gamma (Homo sapiens) (UniProt P51449); test: qHTS assay to identify small molecule antagonists of the retinoid-related orphan receptor gamma (ROR-gamma) signaling pathway (AID 1159521; also: nearly all actives have a fitted effect of over 50% in size; also: potency is read from the fitted curve at half-maximal effect)
Summary of the method: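 Test compounds were applied to Tet-on RORγ CHO cells 2 h ahead of doxycycline hyclate (1 uM final). Luciferase reporter activity was quantified by luminescence after 16 h at 37 C and 5% CO2.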

[15] = qHTS assay to identify small molecule agonists of the AP-1 signaling pathway (AID 1159526; calls by dose curve)
[16] = target: Peroxisome proliferator-activated receptor delta (Homo sapiens) (UniProt Q03181); test: qHTS assay to identify small molecule antagonists of the peroxisome proliferator-activated receptor delta (PPARd) signaling pathway (AID 743215; active = well fitted inhibition curve with a large enough effect in the signal ratio in the repeat runs, not every such curve was filed as active; the % refers to the signal ratio;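 also: cells stimulated with agonist L165041 at 300 nM final during compound exposure; series mostly up to about 62 µM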)
Summary of the method: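 HEK293H GeneBLAzer PPARd UAS-bla reporter cells; cpd + L165041 300 nM final, 17 h 37 C; LiveBLAzer B/G FRET substrate 2 h RT; fluorescence intensity read-out. Antagonist mode.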

[17] = target: Vitamin D3 receptor (Homo sapiens) (UniProt P11473); test: qHTS assay to identify small molecule antagonists of the vitamin D receptor (VDR) signaling pathway (AID 743223; active = well fitted inhibition curve with a large enough effect in the signal ratio in the repeat runs, not every such curve was filed as active; the % refers to the signal ratio)
Summary of the method: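 Inhibition of agonist-driven VDR signalling is scored in VDR-bla cells: 3 nM final 1alpha,25-dihydroxyvitamin D3 plus compound, 16 h at 37C, then beta-lactamase detection by FRET substrate fluorescence after 2 h.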

[18] = target: Bile acid receptor (Homo sapiens) (UniProt Q96RI1); test: qHTS assay to identify small molecule antagonists of the farnesoid-X-receptor (FXR) signaling pathway (AID 743217; active = well fitted inhibition curve with a large enough effect in the signal ratio in the repeat runs, not every such curve was filed as active; the % refers to the signal ratio)
Summary of the method: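 Read-out: beta-lactamase FRET fluorescence (LiveBLAzer B/G substrate, 2 h, room temperature) in GeneBLAzer FXR-UAS-bla HEK 293T cells. Compounds were co-dosed with 50 uM chenodeoxycholic acid (final) and incubated 16 h at 37 °C.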

[19] = target: Bile acid receptor (Homo sapiens) (UniProt Q96RI1); test: qHTS assay to identify small molecule agonists of the farnesoid-X-receptor (FXR) signaling pathway (AID 743220; active = well fitted activation curve with a large enough effect in the signal ratio in the repeat runs, not every such curve was filed as active; the % refers to the signal ratio)
Summary of the method: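 FXR-UAS-bla HEK 293T cells carrying a UAS-driven beta-lactamase reporter were plated for 5 h at 37C/5% CO2, then exposed to DMSO-dissolved Tox21 10K compounds for 16 h at 37C. A LiveBLAzer B/G FRET substrate was loaded for 2 h at room temperature before fluorescence reading.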

[20] = qHTS assay to identify small molecule agonists of the AP-1 signaling pathway - cell viability counter screen (AID 1159525; calls by dose curve; also: nearly all actives have a fitted effect of over 55% in size)
Summary of the method: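 Same-well cytotoxicity counter screen of the Tox21 10K library in ME-180 cells. The readout is ATP-dependent luminescence after 5 h compound treatment. Data are normalised to DMSO and tetra n-octyl ammonium bromide controls.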

Chain of Peroxisome proliferator-activated receptor delta (Homo sapiens) (Q03181 whole entry, looked up): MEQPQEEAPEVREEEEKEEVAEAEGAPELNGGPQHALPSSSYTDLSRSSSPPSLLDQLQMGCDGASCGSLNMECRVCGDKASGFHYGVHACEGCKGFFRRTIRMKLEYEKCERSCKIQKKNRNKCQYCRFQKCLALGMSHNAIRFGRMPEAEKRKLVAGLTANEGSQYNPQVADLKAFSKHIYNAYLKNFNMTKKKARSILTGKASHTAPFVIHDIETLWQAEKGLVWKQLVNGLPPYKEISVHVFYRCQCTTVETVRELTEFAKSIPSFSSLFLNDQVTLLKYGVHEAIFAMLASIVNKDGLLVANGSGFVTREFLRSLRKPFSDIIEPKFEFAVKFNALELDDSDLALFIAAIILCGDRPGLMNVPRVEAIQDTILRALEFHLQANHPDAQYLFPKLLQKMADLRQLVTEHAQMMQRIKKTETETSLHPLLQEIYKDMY
Chain of Vitamin D3 receptor (Homo sapiens) (P11473 whole entry, looked up): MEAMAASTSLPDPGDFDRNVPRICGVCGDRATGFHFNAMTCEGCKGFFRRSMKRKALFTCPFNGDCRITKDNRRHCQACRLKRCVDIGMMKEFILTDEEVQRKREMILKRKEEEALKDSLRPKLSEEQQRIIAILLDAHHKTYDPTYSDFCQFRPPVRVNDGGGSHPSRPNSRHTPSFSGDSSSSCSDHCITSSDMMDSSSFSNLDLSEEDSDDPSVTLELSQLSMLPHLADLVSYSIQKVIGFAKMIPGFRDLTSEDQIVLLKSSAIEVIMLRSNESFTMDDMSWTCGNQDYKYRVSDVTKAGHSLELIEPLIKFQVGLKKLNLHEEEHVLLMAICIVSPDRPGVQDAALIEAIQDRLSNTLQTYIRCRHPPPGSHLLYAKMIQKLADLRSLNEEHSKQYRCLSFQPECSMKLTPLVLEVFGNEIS
Chain of Bile acid receptor (Homo sapiens) (Q96RI1 whole entry, looked up): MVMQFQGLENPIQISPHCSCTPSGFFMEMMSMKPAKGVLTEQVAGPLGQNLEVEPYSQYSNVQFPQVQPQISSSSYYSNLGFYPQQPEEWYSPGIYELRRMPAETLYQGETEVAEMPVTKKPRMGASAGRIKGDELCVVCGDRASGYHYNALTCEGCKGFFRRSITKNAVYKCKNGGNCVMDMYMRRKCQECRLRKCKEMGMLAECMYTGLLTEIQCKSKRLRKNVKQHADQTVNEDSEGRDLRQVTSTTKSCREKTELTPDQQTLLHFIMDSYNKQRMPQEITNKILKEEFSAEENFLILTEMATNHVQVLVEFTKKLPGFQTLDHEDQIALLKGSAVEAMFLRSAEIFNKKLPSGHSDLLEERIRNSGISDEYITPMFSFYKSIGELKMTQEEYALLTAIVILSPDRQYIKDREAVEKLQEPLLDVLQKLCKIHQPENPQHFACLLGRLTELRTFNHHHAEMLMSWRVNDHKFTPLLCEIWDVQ

| SMILES | Potency [1] | outcome [2] | Potency [3] | outcome [4] | Potency [5] | outcome [6] | outcome [7] | outcome [8] | outcome [9] | outcome [10] | outcome [11] | outcome [12] | Potency [13] | Potency [14] | Potency [15] | outcome [16] | outcome [17] | outcome [18] | outcome [19] | outcome [20] |
| --- | --- | --- | --- | --- | --- | --- | --- | --- | --- | --- | --- | --- | --- | --- | --- | --- | --- | --- | --- | --- |
| CC(C)CCCCCCN | inactive | inactive | inactive | inactive | inactive | inactive | inactive | inactive | inactive | inactive | inactive | inactive | inactive | inactive | inactive | – | – | – | – | – |
| O=C(O)C1CCC1 | inactive | inactive | inactive | – | inactive | inactive | – | inactive | inactive | inactive | inactive | inactive | inactive | inactive | inactive | inactive | inactive | – | – | – |
| CCn1c(=O)c2c(nc(/C=C/c3ccc(OC)c(OC)c3)n2C)n(CC)c1=O | inactive | inactive | inactive | inactive | inactive | inactive | inactive | inactive | inactive | inactive | inactive | inactive | inactive | inactive | inactive | – | inactive | inactive | inactive | – |
| COc1cccc(Br)c1 | – | inactive | inactive | inactive | inactive | inactive | inactive | – | inactive | inactive | inactive | inactive | inactive | inactive | inactive | – | – | – | – | inactive |
| NS(=O)(=O)c1cc(C2(O)NC(=O)c3ccccc32)ccc1Cl (stereo unspecified) | inactive | inactive | inactive | – | inactive | inactive | inactive | – | inactive | inactive | inactive | – | inactive | inactive | inactive | inactive | inactive | inactive | inactive | inactive |
| CC(C)(C)N(CCO)CCO | inactive | inactive | inactive | inactive | inactive | inactive | inactive | inactive | inactive | inactive | inactive | – | inactive | inactive | inactive | inactive | inactive | inactive | inactive | inactive |
| Cc1nccn1CC1CCc2c(c3ccccc3n2C)C1=O (stereo unspecified) | inactive | – | inactive | inactive | inactive | inactive | – | inactive | inactive | inactive | inactive | inactive | – | inactive | inactive | – | inactive | – | – | inactive |
| CCCCCOC(=O)Nc1nc(=O)n([C@@H]2O[C@H](C)[C@@H](O)[C@H]2O)cc1F | inactive | inactive | inactive | inactive | inactive | inactive | inactive | inactive | inactive | inactive | inactive | inactive | – | 11.9 µM (active) | inactive | – | inactive | – | – | inactive |
| C=C(C)[C@@H]1CCC2=CC(=O)C[C@@H](C)[C@]2(C)C1 | inactive | inactive | inactive | inactive | inactive | inactive | – | – | inactive | inactive | inactive | inactive | – | inactive | inactive | – | – | – | – | inactive |
